# Results: PubChem BioAssay (NCI)
# This is part of a sample that, as a whole, favours compounds with a hit. Of some 79,000 tested, about 15% had one in any assay. A number with no mark means an inactive call. Activity calls are given as the source filed them. Cut-off read from the data, not from the text of the source: active = growth inhibition above about 70%; inactive = the rest.
# Legend:
# [1] = NCI Yeast Anticancer Drug Screen. Data for the rad52 strain (AID 147);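 note: 0% = growth of vehicle-treated control cultures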; details: S. cerevisiae rad52 mutant growth inhibition, hits give high values
# Procedure, shortened: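 DNA repair-defective yeast; compound exposure; growth scored against vehicle controls.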
# [2] = NCI Yeast Anticancer Drug Screen. Data for the wt1 strain (AID 149);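 note: 0% = growth of vehicle-treated wt1 cultures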; details: S. cerevisiae wt1 strain (SPY 50644) growth inhibition, hits give high values
# Procedure, shortened: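 Measured: growth of wt1 yeast under compound versus vehicle treatment, reported as inhibition.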
# [3] = NCI Yeast Anticancer Drug Screen. Data for the rad50EPP+ strain (AID 151);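 note: 0% = growth of vehicle-treated control cultures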; details: S. cerevisiae rad50 mutant strain, hits give high values
# Procedure, shortened: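 rad50EPP+ yeast treated with test compounds. Readout: growth vs vehicle control.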
# [4] = NCI Yeast Anticancer Drug Screen. Data for the mgt1 strain (AID 153); details: S. cerevisiae mgt1 mutant growth inhibition, hits give high values
# Procedure, shortened: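 Growth inhibition relative to vehicle controls was scored for the mgt1 yeast strain after compound exposure.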
# [5] = NCI Yeast Anticancer Drug Screen. Data for the rad50 strain (AID 155);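 note: 0% = growth of vehicle-only cultures of the same strain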; details: S. cerevisiae rad50 strain growth inhibition, hits give high values
# Procedure, shortened: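 Growth of the mutant yeast was measured after compound exposure and referenced to vehicle-treated cultures.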
# [6] = NCI Yeast Anticancer Drug Screen. Data for the mec2-1 strain (AID 157); details: S. cerevisiae mec2-1 strain, hits give high values
# Procedure, shortened: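 Growth inhibition is read against vehicle-treated controls after compound exposure of the mec2-1 yeast strain, which is defective in DNA damage repair or cell cycle control.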
# [7] = NCI Yeast Anticancer Drug Screen. Data for the rad14 strain (AID 159);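 note: 0% = growth of vehicle-treated control cultures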; details: S. cerevisiae rad14 strain growth inhibition, hits give high values
# Procedure, shortened: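 Here, inhibition of yeast growth was measured after compound exposure, using a strain with a genetic defect in DNA damage repair and vehicle-treated cultures as the reference.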
# [8] = NCI Yeast Anticancer Drug Screen. Data for the sgs1 mgt1 strain (AID 161);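 note: 0% = growth of cultures given vehicle only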; details: S. cerevisiae sgs1 mgt1 strain, hits give high values
# Procedure, shortened: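 Growth of a repair-deficient yeast mutant was monitored after compound treatment and expressed as inhibition relative to vehicle-treated cultures.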
# [9] = NCI Yeast Anticancer Drug Screen. Data for the CLN2oe strain (AID 163);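 note: 0% = growth of vehicle-only control cultures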; details: S. cerevisiae CLN2oe strain, hits give high values
# Procedure, shortened: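 Compound-treated yeast; growth vs vehicle ctrl = % inhibition. Genetically altered strain (cell-cycle control).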
# [10] = NCI Yeast Anticancer Drug Screen. Data for the cln2 rad14 strain (AID 165);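 note: 0% = growth equal to vehicle treated cultures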; details: S. cerevisiae cln2 rad14 strain, hits give high values
# Procedure, shortened: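 Growth inhibition, relative to vehicle-treated controls, is the read-out. The test organism is a yeast strain with defined genetic alterations, cln2 rad14.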
# [11] = NCI Yeast Anticancer Drug Screen. Data for the bub3 strain (AID 167); details: S. cerevisiae bub3 mutant strain, hits give high values
# Procedure, shortened: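 Whole-cell yeast assay. The mutant strain was incubated with compounds, and growth inhibition was determined by comparison with vehicle-treated cells.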
# [12] = NCI Yeast Anticancer Drug Screen. Data for the wt2 strain (AID 169);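 note: 0% = growth of vehicle-treated yeast cultures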; details: S. cerevisiae wt2 strain growth inhibition, hits give high values
# Procedure, shortened: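 Compound exposure of yeast; growth compared with vehicle controls; inhibition reported.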
# [13] = NCI Yeast Anticancer Drug Screen. Data for the sgs1 strain (AID 173);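 note: 0% = growth of vehicle-only control cultures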; details: S. cerevisiae sgs1 mutant, hits give high values
# Procedure, shortened: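 Compounds applied to genetically altered yeast; growth compared with vehicle-treated cultures to give % inhibition.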
# [14] = NCI Yeast Anticancer Drug Screen. Data for the rad18 strain (AID 177); details: S. cerevisiae rad18 mutant growth inhibition, hits give high values
# Procedure, shortened: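 Compounds are applied to a repair-deficient yeast strain, and growth is compared with that of vehicle-treated cultures to give percent inhibition.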
# [15] = at 5.0 µM (retest, dose inferred, filed as 0.5)
# [16] = at 50.0 µM (retest, dose inferred, filed as 5.0)
smiles,measurement,setting,value
O=C1/C(=C/c2ccccc2)CCCC1CN1CCCCC1 (stereo not given),growth inhibition,[1]; at 1.2 µM,13%
same,growth inhibition,[1]; at 3.7 µM,35%
same,growth inhibition,[1]; at 11.0 µM,56%
same,growth inhibition,[1]; at 33.0 µM,72% (active)
same,growth inhibition,[1]; at 100.0 µM,78% (active)
same,growth inhibition,[2]; at 1.2 µM,10%
same,growth inhibition,[2]; at 3.7 µM,19%
same,growth inhibition,[2]; at 11.0 µM,28%
same,growth inhibition,[2]; at 33.0 µM,31%
same,growth inhibition,[2]; at 100.0 µM,34%
same,growth inhibition,[3]; at 1.2 µM,-2%
same,growth inhibition,[3]; at 3.7 µM,-1%
same,growth inhibition,[3]; at 11.0 µM,15%
same,growth inhibition,[3]; at 33.0 µM,46%
same,growth inhibition,[3]; at 100.0 µM,51%
same,growth inhibition,[4]; at 1.2 µM,16%
same,growth inhibition,[4]; at 3.7 µM,44%
same,growth inhibition,[4]; at 11.0 µM,59%
same,growth inhibition,[4]; at 33.0 µM,85% (active)
same,growth inhibition,[4]; at 100.0 µM,96% (active)
same,growth inhibition,[5]; at 1.2 µM,13%
same,growth inhibition,[5]; at 3.7 µM,26%
same,growth inhibition,[5]; [15],29%
same,growth inhibition,[5]; at 11.0 µM,39%
same,growth inhibition,[5]; at 33.0 µM,61%
same,growth inhibition,[5]; [16],79% (active)
same,growth inhibition,[5]; at 50.0 µM,72.3% (active)
same,growth inhibition,[5]; at 100.0 µM,68%
same,growth inhibition,[6]; at 1.2 µM,16%
same,growth inhibition,[6]; at 3.7 µM,22%
same,growth inhibition,[6]; [15],32%
same,growth inhibition,[6]; at 11.0 µM,34%
same,growth inhibition,[6]; at 33.0 µM,48%
same,growth inhibition,[6]; [16],74% (active)
same,growth inhibition,[6]; at 50.0 µM,75.2% (active)
same,growth inhibition,[6]; at 100.0 µM,57%
same,growth inhibition,[7]; at 1.2 µM,48%
same,growth inhibition,[7]; at 3.7 µM,70% (active)
same,growth inhibition,[7]; at 11.0 µM,92% (active)
same,growth inhibition,[7]; at 33.0 µM,98% (active)
same,growth inhibition,[7]; at 100.0 µM,98% (active)
same,growth inhibition,[8]; [15],40%
same,growth inhibition,[8]; [16],80% (active)
same,growth inhibition,[8]; at 50.0 µM,85.7% (active)
same,growth inhibition,[9]; at 1.2 µM,40%
same,growth inhibition,[9]; at 3.7 µM,59%
same,growth inhibition,[9]; at 11.0 µM,67%
same,growth inhibition,[9]; at 33.0 µM,80% (active)
same,growth inhibition,[9]; at 100.0 µM,83% (active)
same,growth inhibition,[10]; [15],65%
same,growth inhibition,[10]; [16],69%
same,growth inhibition,[10]; at 50.0 µM,75.4% (active)
same,growth inhibition,[11]; at 1.2 µM,30%
same,growth inhibition,[11]; at 3.7 µM,53%
same,growth inhibition,[11]; [15],12%
same,growth inhibition,[11]; at 11.0 µM,79% (active)
same,growth inhibition,[11]; at 33.0 µM,95% (active)
same,growth inhibition,[11]; [16],83% (active)
same,growth inhibition,[11]; at 50.0 µM,82.9% (active)
same,growth inhibition,[11]; at 100.0 µM,97% (active)
same,growth inhibition,[12]; at 1.2 µM,19%
same,growth inhibition,[12]; at 3.7 µM,31%
same,growth inhibition,[12]; at 11.0 µM,51%
same,growth inhibition,[12]; at 33.0 µM,79% (active)
same,growth inhibition,[12]; at 100.0 µM,87% (active)
same,growth inhibition,[13]; at 1.2 µM,29%
same,growth inhibition,[13]; at 3.7 µM,42%
same,growth inhibition,[13]; at 11.0 µM,67%
same,growth inhibition,[13]; at 33.0 µM,86% (active)
same,growth inhibition,[13]; at 100.0 µM,91% (active)
same,growth inhibition,[14]; at 1.2 µM,34%
same,growth inhibition,[14]; at 3.7 µM,59%
same,growth inhibition,[14]; at 11.0 µM,74% (active)
same,growth inhibition,[14]; at 33.0 µM,83% (active)
same,growth inhibition,[14]; at 100.0 µM,90% (active)
